The target of experiment [1] is Aryl hydrocarbon receptor (Homo sapiens) (UniProt P35869). Kind of experiment: qHTS assay to identify small molecule that activate the aryl hydrocarbon receptor (AhR) signaling pathway (AID 743085).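 Note: HG2L7.5c1 human HepG2 liver cells with stably integrated DRE-driven firefly reporter; series mostly up to about 70 µM; nearly all actives have a fitted effect of over 15% in size.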 An outline of the steps: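 A multiplexed format paired cell viability (CellTiter-Fluor fluorescence) with AhR-dependent luciferase output (ONE-Glo luminescence) in the same wells of HepG2 DRE-luc cells after 24 h compound exposure at 37C.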

Experiment [2] in a line: qHTS assay to identify small molecule that activate the aryl hydrocarbon receptor (AhR) signaling pathway - cell viability counter screen (AID 743086).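 Note: HepG2 liver cells carrying the AhR DRE luciferase reporter; series mostly up to about 70 µM; nearly all actives have a fitted effect of over 45% in size.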 The method, boiled down:
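HepG2-AhR-luc (HG2L7.5c1) cells, 4000/well, were preincubated 5 h at 37C, exposed to compound in qHTS format for 24 hr at 37C, then given CellTiter-Fluor for 30 min; viability was read as fluorescence in the reporter wells.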
Background: In qHTS, concentration-response curves come from the screen itself.

Experiment [3] in a line: qHTS assay to identify small molecule antagonists of the peroxisome proliferator-activated receptor gamma (PPARg) signaling pathway - cell viability counter screen (AID 743194). Note: nearly all actives have a fitted effect of over 55% in size. Conditions: Potency: co-treated with 50 nM rosiglitazone unless noted. The method, boiled down:
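PPARg-UAS-bla HEK293H cells were plated, rested 5 h at 37 C, then treated with compounds plus rosiglitazone (50 nM final) for 17 h at 37 C; viability was then read by CellTiter-Glo luminescence after 30 min at room temperature.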

A short description of experiment [4]: qHTS assay for small molecule agonists of the antioxidant response element (ARE) signaling pathway (AID 743202; active = well fitted activation curve with a large enough effect in the signal ratio in the repeat runs, not every such curve was filed as active; the % refers to the signal ratio; note: potency is the fitted concentration of half-maximal effect). An outline of the steps:
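Compounds delivered in DMSO to ARE-bla HepG2 cells (2,000 cells/well, pre-incubated 5 h) and left 16 h at 37 C. LiveBLAzer B/G FRET substrate then added for 2 h at RT before fluorescence reading.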

Experiment [5] is described as follows: qHTS assay for small molecule agonists of the antioxidant response element (ARE) signaling pathway - cell viability counter screen (AID 743203; calls by dose curve; note: nearly all actives have a fitted effect of over 55% in size). An outline of the steps:
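ARE-bla HepG2 cells were plated, rested 5 h at 37C/5% CO2, then exposed to compounds in DMSO for 16 h. Viability was read as CellTiter-Glo luminescence after 30 min at room temperature, in the same wells as the ARE screen.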

The nature of experiment [6]: qHTS assay for small molecule activators of the heat shock response signaling pathway - cell viability counter screen (AID 743209). Note: nearly all actives have a fitted effect of over 50% in size. The method, boiled down:
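HSE-bla HeLa cells plated overnight, then exposed to Tox21 compounds (23 nL in DMSO) for 5 h at 37 C. After the bla reporter read, CellTiter-Glo was added in the same wells and luminescence read after 30 min at room temperature.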

A short description of experiment [7]: qHTS assay for small molecule activators of the heat shock response signaling pathway (AID 743210; active = well fitted activation curve with a large enough effect in the signal ratio in the repeat runs, with a control signal flat, not every such curve was filed as active; the % refers to the signal ratio;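 note: HeLa cells with beta-lactamase reporter driven by heat shock elements; series mostly up to about 63 µM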). The method, boiled down: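 Reporter gene assay: HeLa cells stably bearing an HSE-bla construct, compound treatment 5 h at 37 C, LiveBLAzer substrate 2.5 h at RT, fluorescence intensity.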
Experiment [8] can be described thus: qHTS assay to identify small molecule agonists of the peroxisome proliferator-activated receptor delta (PPARd) signaling pathway - cell viability counter screen (AID 743211). Note: nearly all actives have a fitted effect of over 55% in size. The method, boiled down: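 Tox21 library compounds, delivered in DMSO, were incubated 17 h with PPARd-bla HEK293H cells; cytotoxicity was taken from CellTiter-Glo luminescence read 30 min after reagent addition.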

In experiment [9] the target is Peroxisome proliferator-activated receptor delta (Homo sapiens) (UniProt Q03181). Kind of experiment: qHTS assay to identify small molecule agonists of the peroxisome proliferator-activated receptor delta (PPARd) signaling pathway (AID 743212; calls by dose curve). The method, boiled down: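 A PPARd-bla HEK293H line with beta-lactamase under an Upstream Activator Sequence is treated with compounds at 37 C. Substrate loading for 2 h at room temperature precedes the fluorescence measurement.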

The nature of experiment [10]: qHTS assay to identify small molecule antagonists of the peroxisome proliferator-activated receptor delta (PPARd) signaling pathway - cell viability counter screen (AID 743213). Note: nearly all actives have a fitted effect of over 50% in size. An outline of the steps: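 PPARd-bla HEK293H cells (3000/well) got compound plus 300 nM L165041 agonist for 17 h at 37 C. Viability in the same wells came from CellTiter-Glo luminescence after 30 min at room temperature.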

The target in experiment [11] is Peroxisome proliferator-activated receptor delta (Homo sapiens) (UniProt Q03181). In words: qHTS assay to identify small molecule antagonists of the peroxisome proliferator-activated receptor delta (PPARd) signaling pathway (AID 743215; active = well fitted inhibition curve with a large enough effect in the signal ratio in the repeat runs, not every such curve was filed as active; the % refers to the signal ratio;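 note: cells stimulated with agonist L165041 at 300 nM final during compound exposure; series mostly up to about 62 µM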). The method, boiled down: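 PPARd-bla HEK293H cells (UAS-bla reporter) preincubated 5 h, then given compound plus 300 nM final L165041 agonist for 17 h at 37 C. Beta-lactamase activity read by LiveBLAzer B/G FRET substrate fluorescence after 2 h at room temperature.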

Experiment [12] in a line: qHTS assay to identify small molecule agonists of the farnesoid-X-receptor (FXR) signaling pathway - cell viability counter screen (AID 743218). Note: nearly all actives have a fitted effect of over 45% in size. The method, boiled down: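 FXR-UAS-bla HEK 293T cells exposed to compounds for 16 h at 37C. Cytotoxicity read in the same wells by CellTiter-Glo luminescence after 30 min at room temperature, following the beta-lactamase FRET read.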

Experiment [13] can be described thus: qHTS assay to identify small molecule antagonists of the farnesoid-X-receptor (FXR) signaling pathway - cell viability counter screen (AID 743221; active = well fitted cell-killing curve with a large enough effect in the repeat runs, not every such curve was filed as active; note: nearly all actives have a fitted effect of over 50% in size). An outline of the steps:
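Cytotoxicity is taken from ATP luminescence (CellTiter-Glo, 30 min, room temperature) in FXR-bla HEK 293T cells previously incubated 16 h at 37 C with compound and chenodeoxycholic acid at 50 uM final.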

Experiment [14] in a line: qHTS assay to identify aromatase inhibitors - cell viability counter screen (AID 743084).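 Note: cells stimulated with testosterone during compound exposure; nearly all actives have a fitted effect of over 55% in size.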 Note: potency is the fitted concentration of half-maximal effect.
Experiment [15] concerns the target Bile acid receptor (Homo sapiens) (UniProt Q96RI1). In words: qHTS assay to identify small molecule antagonists of the farnesoid-X-receptor (FXR) signaling pathway (AID 743217; active = well fitted inhibition curve with a large enough effect in the signal ratio in the repeat runs, not every such curve was filed as active; the % refers to the signal ratio). The method, boiled down: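 FXR-UAS-bla HEK 293T cells (beta-lactamase reporter) given compound plus chenodeoxycholic acid (50 uM final), 16 h at 37C. LiveBLAzer B/G FRET substrate added for 2 h at room temperature; fluorescence read.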

For experiment [16] the target is unchanged. Kind of experiment: qHTS assay to identify small molecule agonists of the farnesoid-X-receptor (FXR) signaling pathway (AID 743220; active = well fitted activation curve with a large enough effect in the signal ratio in the repeat runs, not every such curve was filed as active; the % refers to the signal ratio). An outline of the steps:
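Beta-lactamase reporter under UAS control in GeneBLAzer FXR HEK 293T cells (5000/well) measured with LiveBLAzer FRET substrate after 2 h at room temperature. Compound exposure lasted 16 h at 37C.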

Experiment [17] addresses Vitamin D3 receptor (Homo sapiens) (UniProt P11473). Kind of experiment: qHTS assay to identify small molecule agonists of the vitamin D receptor (VDR) signaling pathway (AID 743222; calls by dose curve). An outline of the steps: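 VDR-bla cells plated 4 h at 37 C, then exposed to compounds for 16 h at 37 C. Beta-lactamase reporter activity measured by fluorescence after 2 h room-temperature loading with LiveBLAzer B/G FRET substrate.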

The target is the same in experiment [18]. In words: qHTS assay to identify small molecule antagonists of the vitamin D receptor (VDR) signaling pathway (AID 743223; active = well fitted inhibition curve with a large enough effect in the signal ratio in the repeat runs, not every such curve was filed as active; the % refers to the signal ratio). An outline of the steps: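 Quantitative HTS in VDR-bla reporter cells stimulated with 1alpha,25-dihydroxyvitamin D3, 3 nM final. Compound exposure 16 h, 37C, 5% CO2. Read-out: beta-lactamase FRET substrate fluorescence, 2 h RT.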
Experiment [19] has as its target Peroxisome proliferator-activated receptor gamma (Homo sapiens) (UniProt P37231). In words: qHTS assay to identify small molecule agonists of the peroxisome proliferator-activated receptor gamma (PPARg) signaling pathway (AID 743094; active = well fitted activation curve with a large enough effect in the signal ratio in the repeat runs, not every such curve was filed as active; the % refers to the signal ratio). An outline of the steps:
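GeneBLAzer PPARg UAS-bla HEK293H cells were plated, rested 5 h, then exposed to compounds for 17 h at 37C. Beta-lactamase activity was read by LiveBLAzer B/G FRET substrate fluorescence after 1 h at room temperature.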

Experiment [20] shares this target. In words: qHTS assay to identify small molecule antagonists of the peroxisome proliferator-activated receptor gamma (PPARg) signaling pathway (AID 743191; calls by dose curve; note: series mostly up to about 63 µM; nearly all actives have a fitted effect of over 30% in size). An outline of the steps:
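GeneBLAzer PPARg UAS-bla HEK293H cells carrying a UAS-driven beta-lactamase reporter were plated at 3000 cells/well, preincubated 5 h at 37C, then given compound for 17 h at 37C; LiveBLAzer B/G FRET substrate was read after 1 h at room temperature.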

In PubChem BioAssay (Tox21) one finds Potency and outcome data, which are given here for 9 molecules.

Values joined by “and” are separate entries in the source; they are usually repeats but may differ in a detail not shown here. Equal entries are not always repeated. Inconclusive results are not listed. Some structures have more than one record in an assay (separate samples or runs), and their calls can disagree. Active and inactive are the calls of the source. Unless noted, calls come from the whole dose curve; as a rule, active = well fitted curve in the direction sought with a large enough effect in the repeat runs; inconclusive = weak or mixed curves; inactive = no such curve, though single readings can be large; an effect the other way counts as inactive or inconclusive.

Sequence of Peroxisome proliferator-activated receptor delta (Homo sapiens) (Q03181 whole entry, looked up): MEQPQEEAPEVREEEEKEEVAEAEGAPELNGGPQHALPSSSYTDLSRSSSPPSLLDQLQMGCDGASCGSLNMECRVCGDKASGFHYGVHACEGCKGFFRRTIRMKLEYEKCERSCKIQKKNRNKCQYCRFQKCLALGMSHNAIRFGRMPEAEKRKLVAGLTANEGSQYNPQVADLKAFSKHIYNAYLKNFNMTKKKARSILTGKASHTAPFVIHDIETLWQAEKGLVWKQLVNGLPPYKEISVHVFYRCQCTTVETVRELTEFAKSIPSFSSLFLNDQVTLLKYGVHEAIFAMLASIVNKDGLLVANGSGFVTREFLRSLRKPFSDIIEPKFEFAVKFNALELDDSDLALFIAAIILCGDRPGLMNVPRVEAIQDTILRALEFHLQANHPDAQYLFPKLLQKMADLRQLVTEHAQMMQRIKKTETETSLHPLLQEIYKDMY
Sequence of Aryl hydrocarbon receptor (Homo sapiens) (P35869 whole entry, looked up): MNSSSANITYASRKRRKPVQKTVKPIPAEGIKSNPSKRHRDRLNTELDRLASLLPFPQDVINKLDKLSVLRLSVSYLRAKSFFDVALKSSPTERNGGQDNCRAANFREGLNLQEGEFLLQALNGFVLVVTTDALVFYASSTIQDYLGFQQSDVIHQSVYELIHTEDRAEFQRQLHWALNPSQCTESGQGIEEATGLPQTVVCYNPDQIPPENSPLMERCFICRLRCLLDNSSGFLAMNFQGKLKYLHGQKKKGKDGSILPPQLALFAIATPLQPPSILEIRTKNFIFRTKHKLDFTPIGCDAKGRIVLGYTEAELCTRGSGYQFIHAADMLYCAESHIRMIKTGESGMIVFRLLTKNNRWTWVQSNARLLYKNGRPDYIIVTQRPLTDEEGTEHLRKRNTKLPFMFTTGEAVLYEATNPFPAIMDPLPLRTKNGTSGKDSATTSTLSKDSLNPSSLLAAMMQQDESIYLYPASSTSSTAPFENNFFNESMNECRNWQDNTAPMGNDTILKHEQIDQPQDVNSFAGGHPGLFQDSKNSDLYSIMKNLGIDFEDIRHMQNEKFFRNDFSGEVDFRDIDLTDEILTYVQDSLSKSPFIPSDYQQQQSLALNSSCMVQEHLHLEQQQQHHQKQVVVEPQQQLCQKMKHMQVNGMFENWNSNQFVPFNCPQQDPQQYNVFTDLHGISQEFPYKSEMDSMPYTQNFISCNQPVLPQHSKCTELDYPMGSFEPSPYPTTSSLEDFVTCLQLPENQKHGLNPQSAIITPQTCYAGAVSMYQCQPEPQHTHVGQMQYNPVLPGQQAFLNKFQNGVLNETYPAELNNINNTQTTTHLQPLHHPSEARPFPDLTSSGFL
Sequence of Bile acid receptor (Homo sapiens) (Q96RI1 whole entry, looked up): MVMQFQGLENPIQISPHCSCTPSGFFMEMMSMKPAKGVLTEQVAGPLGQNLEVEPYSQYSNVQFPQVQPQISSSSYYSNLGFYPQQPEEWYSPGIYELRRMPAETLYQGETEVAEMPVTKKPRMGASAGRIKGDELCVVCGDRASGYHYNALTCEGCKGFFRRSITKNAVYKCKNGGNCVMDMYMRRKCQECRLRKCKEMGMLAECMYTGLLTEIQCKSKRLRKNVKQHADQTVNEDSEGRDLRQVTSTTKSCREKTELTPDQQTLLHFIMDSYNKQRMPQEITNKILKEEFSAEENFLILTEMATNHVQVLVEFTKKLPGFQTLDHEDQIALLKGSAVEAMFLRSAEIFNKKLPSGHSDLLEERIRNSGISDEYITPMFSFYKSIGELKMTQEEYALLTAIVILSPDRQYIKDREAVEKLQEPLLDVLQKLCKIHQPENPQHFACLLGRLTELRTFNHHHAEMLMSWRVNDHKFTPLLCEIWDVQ
Sequence of Peroxisome proliferator-activated receptor gamma (Homo sapiens) (P37231 whole entry, looked up): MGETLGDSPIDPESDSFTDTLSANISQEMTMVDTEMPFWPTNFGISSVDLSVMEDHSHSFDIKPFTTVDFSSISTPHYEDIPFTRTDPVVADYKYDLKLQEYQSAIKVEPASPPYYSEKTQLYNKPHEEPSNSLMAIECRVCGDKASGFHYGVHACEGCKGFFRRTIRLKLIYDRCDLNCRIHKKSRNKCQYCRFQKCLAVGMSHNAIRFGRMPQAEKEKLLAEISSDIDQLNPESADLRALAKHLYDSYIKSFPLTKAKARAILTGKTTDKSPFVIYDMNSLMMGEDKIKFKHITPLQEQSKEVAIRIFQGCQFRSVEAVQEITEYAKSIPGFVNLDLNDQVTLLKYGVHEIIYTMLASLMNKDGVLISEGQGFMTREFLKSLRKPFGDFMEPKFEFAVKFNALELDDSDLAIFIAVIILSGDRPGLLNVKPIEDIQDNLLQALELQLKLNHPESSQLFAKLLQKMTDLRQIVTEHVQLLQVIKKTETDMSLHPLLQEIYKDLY
Sequence of Vitamin D3 receptor (Homo sapiens) (P11473 whole entry, looked up): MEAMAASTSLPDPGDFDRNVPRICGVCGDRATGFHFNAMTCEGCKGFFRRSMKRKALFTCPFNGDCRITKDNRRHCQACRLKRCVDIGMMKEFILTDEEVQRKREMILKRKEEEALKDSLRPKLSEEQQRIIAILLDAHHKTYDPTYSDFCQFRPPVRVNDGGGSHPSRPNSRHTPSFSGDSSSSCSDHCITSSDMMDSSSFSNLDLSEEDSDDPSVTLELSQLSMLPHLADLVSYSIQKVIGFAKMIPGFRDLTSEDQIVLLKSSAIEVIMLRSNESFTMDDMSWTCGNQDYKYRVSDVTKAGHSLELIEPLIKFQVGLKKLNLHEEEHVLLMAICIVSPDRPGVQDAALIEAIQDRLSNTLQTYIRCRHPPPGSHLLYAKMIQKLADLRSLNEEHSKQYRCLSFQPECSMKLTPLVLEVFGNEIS

Turning to `CN1Cc2c(N)cccc2C(c2ccccc2)C1` (stereo not drawn), the Potency result in experiment [1], in experiment [2], in [3], in [4], in [5] and in experiment [6] was “inactive” each time. Also, the Potency result in experiment [7], in experiment [8], in [9], in experiment [10], in experiment [11] and in [12] was “inactive” in each case. For the same molecule, the Potency entry in experiment [13] was “inactive”.
As to `COc1ccccc1[N+](=O)[O-]`, the Potency result in [14], in experiment [1], in [2], in experiment [3], in experiment [4] and in experiment [5] was “inactive” each time. The Potency result in experiment [6], in experiment [7], in [8], in experiment [10], in experiment [15] and in [12] was “inactive” each time. The Potency entry in experiment [16], in [13] and in experiment [18] was “inactive” in each case. Moreover, the result in [17] was inactive.
Consider `CCn1cc(C(=O)O)c(=O)c2cc3c(cc21)OCO3`, for which the Potency entry in experiment [14], in experiment [1], in [2], in experiment [3], in [4] and in experiment [5] was “inactive” each time. Further, the Potency entry in [7], in [8], in experiment [9], in experiment [10], in [11] and in experiment [15] was “inactive” in each case. Moreover, the Potency result in [12], in experiment [16] and in [18] was “inactive” throughout. In experiment [17], the molecule was called inactive.
On to `CC(C)(CO)CO`, for which the Potency entry in [14], in [1], in experiment [2], in experiment [3], in experiment [4] and in experiment [5] was “inactive” each time. The Potency entry in [7], in experiment [8], in [9], in [10], in experiment [11] and in experiment [12] was “inactive” throughout. The Potency result in experiment [13] is “inactive”.
Turning to `CC(=O)c1nccs1`, the Potency result in experiment [14], in experiment [2], in experiment [19], in experiment [20], in experiment [3] and in experiment [4] was “inactive” throughout. In addition, the Potency entry in experiment [5], in experiment [6], in [7], in experiment [8], in [9] and in [10] was “inactive” each time. Also, the Potency entry in experiment [11], in [12], in [13] and in [18] was “inactive” each time. Besides, the call in [17] was inactive.
For the molecule `Clc1cccc(Cl)c1NC1=NCCN1`, the Potency result in experiment [14], in experiment [1], in experiment [2], in experiment [3], in experiment [4] and in [5] was “inactive” in each case. The Potency result in experiment [6], in experiment [7], in experiment [8], in experiment [10], in experiment [12] and in experiment [13] was “inactive” throughout. Further, in experiment [18], the Potency result was “inactive”. Further, in [17], the result was inactive.
On to `COc1ccc2cc3[n+](cc2c1OC)CCc1cc2c(cc1-3)OCO2`, for which the Potency entry in experiment [14] was “inactive and 48.9 µM (active)”; in experiment [4], 2.45 µM (active) and 5.96 µM (active). For the same molecule, the Potency entry in experiment [2], in [3], in [5], in [7], in [8] and in [9] was “inactive” each time. In addition, the Potency entry in experiment [10], in [11], in [15], in experiment [12], in experiment [16] and in [18] was “inactive” throughout.
For `CCCCCCCCCCCCCC(=O)O`, the Potency entry in [14], in experiment [1], in experiment [2], in [3], in [4] and in experiment [5] was “inactive” each time. Further, the Potency result in [8], in experiment [10], in experiment [15], in experiment [12], in experiment [16] and in experiment [13] was “inactive” throughout. Also, the Potency entry in experiment [18] was “inactive”. Further, in [17], the molecule was called inactive.
As for `O=[N+]([O-])c1ccccc1C(F)(F)F`, the Potency entry in [14], in experiment [2], in experiment [19], in experiment [20], in experiment [3] and in experiment [4] was “inactive” in each case. Moreover, the Potency entry in [5], in experiment [6], in [7], in experiment [8], in experiment [9] and in [10] was “inactive” throughout. The Potency result in [11], in [12] and in [18] was “inactive” each time. In addition, in experiment [17], the outcome was inactive.
